Assay results: the supplement of paper PMC9254222
Whole data set: some 1,100 compounds, median “Renilla luciferase signal (cell health) relative to plate median” near 0.97, cut for the highest 2% near 1.6. Shown is part of a subset that was picked to be rich in the highest values.

System: HEK293T (UBE3A T485A transfected, BAR Wnt reporter)
Test: Renilla luciferase signal (cell health) relative to plate median (fold (linear ratio)); higher = higher Renilla signal
Conditions: 24 h
Summary of the method: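 Chemicals at 0.01–100 uM were left on transfected HEK293T cells for 24 h, after a four-hour wait following transfection. The cells held a BAR firefly luciferase Wnt reporter, TK-Renilla and an expression plasmid. Wnt activity, as the firefly/Renilla ratio from a Dual-Glo luciferase readout, and cell health, as raw Renilla, were median-centred within each plate. Results average four biological replicates.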

Structure (SMILES) | Renilla luciferase signal (concentration: 0.01 uM) | Renilla luciferase signal (concentration: 0.1 uM) | Renilla luciferase signal (concentration: 1 uM) | Renilla luciferase signal (concentration: 10 uM) | Renilla luciferase signal (concentration: 100 uM)
CCCOC/C(=N\c1ccc(Cl)cc1C(F)(F)F)n1ccnc1 [Triflumizole] | 0.984 | 0.937 | 0.992 | 0.929 | 1.45
CC1=C(C(=O)Nc2ccccc2)SCCO1 [Carboxin] | 0.996 | 1.11 | 1.07 | 0.949 | 2.12
CCOC(=O)C(C)OC(=O)c1cc(Oc2ccc(C(F)(F)F)cc2Cl)ccc1[N+](=O)[O-] (configuration not stated) [Lactofen] | 0.928 | 0.611 | 0.876 | 0.801 | 0.32
CC(Cc1ccc(OCC(=O)O)cc1)NCC(O)c1csc(C(F)(F)F)n1 (configuration not stated) | – | 0.796 | 0.849 | 0.912 | 1.28
O=C(O)c1c(Cl)ccc2cc(Cl)cnc12 [Quinclorac] | 1.12 | 1.11 | 0.984 | 1.04 | 1.88
CC(C)(C)c1ccc(CSc2cnn(C(C)(C)C)c(=O)c2Cl)cc1 [Pyridaben] | 1.05 | 0.947 | 0.477 | 0.233 | 0.172
CCOP(=O)(OCC)Oc1nc(Cl)c(Cl)cc1Cl [Chlorpyrifos oxon] | 0.952 | 1.24 | 1.07 | 0.919 | 0.0737
CC(C)(O)C(=O)Nc1ccc([N+](=O)[O-])c(C(F)(F)F)c1 [Hydroxyflutamide] | – | 0.949 | 0.928 | 0.775 | 0.129
Cc1cc(Cl)ccc1OCC(=O)O | 1.11 | 1.19 | 1.09 | 1.12 | 1.34
O=C(NC(=O)c1cc(F)c(F)cc1Cl)Nc1cc(F)ccc1N1CCC(C(=O)O)CC1 | – | 0.8 | 0.813 | 0.797 | 0.641
COCc1cnc(C2=NC(C)(C(C)C)C(=O)N2)c(C(=O)O)c1 (configuration not stated) [Imazamox] | 0.649 | 0.799 | 0.965 | 0.977 | 2.3
CCCSP(=O)(OCC)SCCC [Ethoprop] | 1.13 | 0.976 | 1.08 | 1.1 | 1.86
CC(C)=CC1C(C(=O)OCc2coc(Cc3ccccc3)c2)C1(C)C (configuration not stated) [Resmethrin] | 1.12 | 1.04 | 0.974 | 1.01 | 0.166
ClC(Cl)(Cl)c1ccccc1 [Benzotrichloride] | – | 0.82 | 0.9 | 0.872 | 1.04
O=C(N[C@H](c1ccccc1)[C@@H]1CN2CCC1CC2)c1c(Cl)ccc(C(F)(F)F)c1Cl | – | 0.771 | 0.687 | 0.344 | 0.143
Nc1nc(N)nc(NC2CC2)n1 [Cyromazine] | 1.1 | 0.889 | 0.95 | 1.05 | 1.86
O=C(O)C(F)(F)C(F)(F)C(F)(F)C(F)(F)C(F)(F)C(F)(F)C(F)(F)C(F)(F)C(F)(F)C(F)(F)F [Perfluoroundecanoic acid] | – | 0.861 | 0.837 | 0.868 | 0.248
c1nc[nH]n1 [1H-1,2,4-Triazole] | – | 0.873 | 0.956 | 0.885 | 1.12
CSC(C)(C)C=NO [Aldicarb oxime] | – | 1.13 | 1.06 | 1.24 | 1.09
CCC(C)(C)c1ccc(O)cc1 [4-(2-Methylbutan-2-yl)phenol] | – | 0.874 | 0.809 | 0.795 | 0.442
Oc1cccc2cccnc12 [8-Hydroxyquinoline] | – | 0.779 | 0.797 | 0.764 | 0.0228

Structure (SMILES) | Renilla luciferase signal (concentration: 0.01 uM) | Renilla luciferase signal (concentration: 0.1 uM) | Renilla luciferase signal (concentration: 1 uM) | Renilla luciferase signal (concentration: 10 uM) | Renilla luciferase signal (concentration: 100 uM)
Oc1ccccc1-c1ccccc1 [2-Phenylphenol] | 1.08 | 1.08 | 0.948 | 1.01 | 0.987
COc1cc2c(c(OC)c1OC)-c1ccc(OC)c(=O)cc1[C@@H](NC(C)=O)CC2 [Colchicine] | – | 0.0537 | 0.036 | 0.0452 | 0.0414
O=C1C2CC=CCC2C(=O)N1SC(Cl)(Cl)Cl (configuration not stated) [Captan] | 1.19 | 1.04 | 0.975 | 1.02 | 0.036
CCOP(=O)(SC(C)CC)N1CCSC1=O (configuration not stated) [Fosthiazate] | 1.08 | 1.07 | 1.19 | 1.21 | 1.7
COc1cc(-c2ccc(N)c(OC)c2)ccc1N [3,3'-Dimethoxybenzidine] | – | 0.89 | 0.92 | 0.684 | 0.388
CCCN(CCC)c1c([N+](=O)[O-])cc(C(F)(F)F)cc1[N+](=O)[O-] [Trifluralin] | 1.09 | 1.16 | 1.12 | 1.13 | 1.59
CCCOc1nn(C(=O)[N-]S(=O)(=O)c2ccccc2C(=O)OC)c(=O)n1C.[Na+] [Propoxycarbazone-sodium] | 1.17 | 1.21 | 1.03 | 0.975 | 1.2
CC1(c2ccc(Oc3ccccc3)cc2)OC(=O)N(Nc2ccccc2)C1=O (configuration not stated) [Famoxadone] | 1.07 | 1.08 | 1.07 | 0.383 | 1.15
O=C(O)C(F)(F)C(F)(F)C(F)(F)C(F)(F)C(F)(F)F | – | 0.973 | 0.941 | 0.896 | 0.93
CCC(C)(C)c1ccc(O)c(C(C)(C)CC)c1 [2,4-Bis(2-methylbutan-2-yl)phenol] | – | 1.05 | 1.07 | 0.955 | 1.13
OCCCBr [3-Bromo-1-propanol] | – | 0.865 | 0.896 | 0.988 | 0.976
CCC(=O)O[C@H]1CC[C@H]2[C@@H]3CCC4=CC(=O)CC[C@]4(C)[C@H]3CC[C@]12C [Testosterone propionate] | – | 0.869 | 0.772 | 0.878 | 1.11
CCCCSP(=O)(SCCCC)SCCCC [Tribufos] | 1.14 | 0.609 | 0.976 | 0.82 | 0.728
CCC12COCN1COC2 [5-Ethyl-1-aza-3,7-dioxabicyclo[3.3.0]octane] | – | 0.93 | 1.08 | 1.1 | 1.35
CCC(=O)C(CC(C)N(C)C)(c1ccccc1)c1ccccc1.Cl (configuration not stated) [Methadone hydrochloride] | – | 1.01 | 1.01 | 1.07 | 0.142
CNC(=O)Oc1ccccc1OC(C)C [Propoxur] | 0.908 | 0.899 | 0.869 | 0.843 | 1.18
CCOP(=S)(OCC)Oc1ccc2c(C)c(Cl)c(=O)oc2c1 [Coumaphos] | 1.01 | 1.11 | 1 | 1.04 | 0.717
CCCCN(CC)c1c([N+](=O)[O-])cc(C(F)(F)F)cc1[N+](=O)[O-] [Benfluralin] | 1.12 | 0.838 | 0.99 | 0.917 | 1.31
CCNc1nc(Cl)nc(NC(C)(C)C)n1 [Terbutylazine] | – | 0.934 | 1.02 | 0.978 | 0.981
COc1cc(OC)nc(Sc2cccc(Cl)c2C(=O)[O-])n1.[Na+] [Pyrithiobac-sodium] | 1.11 | 1.16 | 0.967 | 1.07 | 1.69
CN=C=S [Methyl isothiocyanate] | 0.842 | 0.902 | 0.962 | 1.06 | 1.71

Structure (SMILES) | Renilla luciferase signal (concentration: 0.01 uM) | Renilla luciferase signal (concentration: 0.1 uM) | Renilla luciferase signal (concentration: 1 uM) | Renilla luciferase signal (concentration: 10 uM) | Renilla luciferase signal (concentration: 100 uM)
CO/C=C(/C(=O)OC)c1ccccc1COc1cccc(C(F)(F)F)n1 [Picoxystrobin] | – | 0.76 | 0.879 | 0.82 | 0.465
CC1COC(Cn2cncn2)(c2ccc(Oc3ccc(Cl)cc3)cc2Cl)O1 (configuration not stated) [Difenoconazole] | 1.03 | 1.07 | 0.923 | 0.485 | 0.152
Nc1cc(Cl)cc(C(=O)O)c1Cl [Chloramben] | – | 1.02 | 1.02 | 1.18 | 1.64
NS(=O)(=O)C(F)(F)C(F)(F)C(F)(F)C(F)(F)C(F)(F)C(F)(F)C(F)(F)C(F)(F)F | – | 0.448 | 0.567 | 0.447 | 0.0943
CNC(=O)/C=C(\C)OP(=O)(OC)OC [Monocrotophos] | 0.824 | 0.815 | 0.785 | 0.826 | 1.45
Nc1c(Cl)c(Cl)nc(C(=O)O)c1Cl [Picloram] | 1.22 | 0.925 | 1.11 | 1.09 | 1.33
CCN(CC)c1ccccc1 [N,N-Diethylaniline] | – | 1.07 | 1.06 | 1.09 | 1.47
CC(C)C1(C)N=C(c2ncccc2C(=O)O)NC1=O (configuration not stated) [Imazapyr] | 0.822 | 0.714 | 0.895 | 0.959 | 1.42
Cc1cccc(C)c1N [2,6-Dimethylaniline] | – | 0.815 | 0.773 | 0.833 | 0.897
O=C(O)COc1ccc(Cl)cc1Cl [2,4-Dichlorophenoxyacetic acid] | 1.31 | 1 | 0.995 | 1.02 | 1.69
CN(C)NC(=O)CCC(=O)O [Daminozide] | 0.728 | 0.735 | 0.928 | 0.807 | 1.39
CS(=O)(=O)NC(=O)c1cc(Oc2ccc(C(F)(F)F)cc2Cl)ccc1[N+](=O)[O-] [Fomesafen] | – | 0.998 | 1.11 | 1.03 | 1.19
c1cc2c3c(cccc3c1)CC2 [Acenaphthene] | – | 1.17 | 1.26 | 1.14 | 1.68
O=C(O)CCCOc1ccc(Cl)cc1Cl | 1.02 | 0.895 | 0.898 | 0.957 | 1.44
COP(=O)(NC(C)=O)SC (configuration not stated) [Acephate] | 0.777 | 0.825 | 0.95 | 1 | 1.52
Cc1ccc([N+](=O)[O-])cc1N [2-Methyl-5-nitroaniline] | – | 1.11 | 1.21 | 1.15 | 0.978
COP(=O)(OC)OC=C(Cl)Cl [Dichlorvos] | 1.12 | 0.778 | 0.818 | 0.853 | 0.717
Oc1cc(Cl)ccc1Oc1ccc(Cl)cc1Cl [Triclosan] | 0.941 | 0.922 | 0.956 | 0.911 | 0.083
Nc1ccc(Cl)cc1N [4-Chloro-1,2-diaminobenzene] | – | 1.05 | 0.965 | 0.612 | 0.0486
CS(=O)(=O)c1ccc(C(=O)C2C(=O)CCCC2=O)c([N+](=O)[O-])c1 [Mesotrione] | 0.834 | 0.808 | 0.956 | 1.03 | 1.39
O=C(O)C(F)(F)C(F)(F)C(F)(F)C(F)(F)C(F)(F)C(F)(F)C(F)(F)F | 0.983 | 0.781 | 0.834 | 0.9 | 1.9
